Laboratory results published in PubChem BioAssay AID1851 (National Center for Advancing Translational Sciences (NCATS), 2009).
The campaign covered roughly 16,000 compounds. About 5,800 (36%) were called active. Not shown: some 23% with an inconclusive outcome. This is one part of the list. Unmarked numbers belong to inactive results. Calls come from the whole dose curve; as a rule, active = well fitted curve in the direction sought with a large enough effect; inconclusive = small, poorly fitted or top-dose-only effect, or effect the other way; inactive = no such curve, though single readings can be large or run the other way.
% is set by controls: 0 for no effect and ±100 for the full control effect.

Each molecule was assayed against Cytochrome P450 2C19 (Homo sapiens) (UniProt P33261) (assay: Cytochrome panel assay with activity outcomes). Conditions: recombinant CYP, pro-luciferin dealkylation, luminescence, p450-cyp2c19; series mostly up to 57.1 µM; activity, negative = inhibition: at the top concentration.
Chain of Cytochrome P450 2C19 (Homo sapiens) (P33261 whole entry, looked up): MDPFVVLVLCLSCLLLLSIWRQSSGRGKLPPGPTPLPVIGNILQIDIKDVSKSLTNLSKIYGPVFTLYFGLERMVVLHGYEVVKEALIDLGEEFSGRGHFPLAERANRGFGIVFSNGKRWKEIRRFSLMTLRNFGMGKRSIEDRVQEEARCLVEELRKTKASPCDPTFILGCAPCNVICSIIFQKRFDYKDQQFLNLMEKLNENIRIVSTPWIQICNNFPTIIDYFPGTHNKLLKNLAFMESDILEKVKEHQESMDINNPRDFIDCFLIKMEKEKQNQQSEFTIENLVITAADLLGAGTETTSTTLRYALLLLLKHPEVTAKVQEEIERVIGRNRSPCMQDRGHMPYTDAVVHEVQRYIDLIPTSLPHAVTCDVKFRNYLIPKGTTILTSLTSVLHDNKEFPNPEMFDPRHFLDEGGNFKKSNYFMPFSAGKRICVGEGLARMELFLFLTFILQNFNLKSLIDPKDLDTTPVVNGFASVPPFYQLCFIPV
With CCNc1ncc2nc(-c3cccs3)c(=O)n(Cc3cccc(OC)c3)c2n1 the “activity, negative = inhibition” value was -27.9%. CN(C)C[C@H]1CCC[C@@H](CN(C)C)C1=O showed an activity, negative = inhibition of 19.2% [at 11.4 µM]. With Cc1ccc(C)c(Cn2c(C(=O)OC(C)C)cc3c2ccn3C)c1 the AC50 was 1.78 µM (active). Cc1cccc(C)c1NC(=O)CN1CCN(CCCC(c2ccc(F)cc2)c2ccc(F)cc2)CC1 was tested, and the activity, negative = inhibition was -29.9% [at 25.6 µM]. With c1ccc2sc(SCCSc3nc4ccccc4s3)nc2c1 the activity, negative = inhibition was 6.86% [at 11.4 µM]. CC(C)=CCC/C(C)=C/CO/N=C1/C[C@@H](O)[C@@H](O)[C@@H]2[C@@H]3C(=O)N(Cc4ccc5c(c4)OCO5)C(=O)[C@H]3CC[C@@H]12 showed an activity, negative = inhibition of 17.2% [at 11.4 µM]. In the case of CC(=O)OCc1c(C(F)(F)F)nn(C)c1Sc1ccccc1, the AC50 is reported as 0.891 µM (active). With O=C(COc1ccc(Cl)cc1)N1CCN(Cc2ccc3c(c2)OCO3)CC1 the AC50 was 5.01 µM (active). With COc1ccccc1CN1CCC2(CC1)CCN(C(=O)c1ccco1)CC2 the “activity, negative = inhibition” value was -17.8%. Fc1ccc(C2=Nn3c(Cc4ccccc4F)nnc3SC2)cc1 was tested, and the AC50 was 3.98 µM (active). With CN1CCc2cc3c(cc2[C@@H]1[C@@H]1C(=O)Oc2c1ccc1c2OCO1)OCO3 the AC50 was 0.02 µM (active). COc1ccc(N=C2S/C(=C\c3ccc(C)s3)C(=O)N2CC(C)C)cc1 was tested, and the “activity, negative = inhibition” value was -27%. Cc1nc(CN2CCCCC2)c(O)c(=O)[nH]1 showed an activity, negative = inhibition of -22.5% [at 11.4 µM]. Work on N=C(N)C(N=Nc1ccccc1)C(=N)N (stereo not drawn) yielded an activity, negative = inhibition of -2.71% [at 11.4 µM]. In the case of FC(F)(F)c1ccccc1-c1nc(Nc2ccncc2)c2ccccc2n1, the AC50 is reported as 2 µM (active). With Cc1c(NC(=O)CN2CCN(c3ccccc3)CC2)c(=O)n(-c2ccccc2)n1C the “activity, negative = inhibition” value was -5.89%. For CCCCOC(=O)CSc1nnc(-c2cc(OC)c(OC)c(OC)c2)o1, the AC50 was 15.8 µM (active). For O=C(N/N=C/C1CCCCC1)c1ccccn1, the “activity, negative = inhibition” value was -9.73%. With Cc1nnc(SCc2nc(N)nc(Nc3ccccc3)n2)s1 the AC50 was 14.1 µM (active). CSc1ccc(CNc2ccc(C)c(C)c2)cc1 was tested, and the AC50 was 0.0316 µM (active). In the case of C=CCN(CC=C)C(=O)C(=O)c1cc(C)n(-c2ccc([N+](=O)[O-])cc2)c1C, the AC50 is reported as 0.126 µM (active). With C=CCn1c(SCc2ccc3c(c2)OCO3)nc2scc(-c3ccco3)c2c1=O the AC50 was 1.41 µM (active). With CCN(CC)CCCNC(=O)CC1Sc2ccccc2NC1=O (stereo not drawn) the “activity, negative = inhibition” value was -24.2%. In the case of COc1ccc(C(N)=O)cc1NC(=O)c1cccc(F)c1, the “activity, negative = inhibition” value is reported as -0.928%. CN(CCc1ccccn1)c1ccc2c(c1)C(=O)c1ccccc1-2 was tested, and the AC50 was 2.51 µM (active). In the case of CC(C)CC(=O)N1CCN(Cc2cccc(F)c2)CC1, the AC50 is reported as 3.55 µM (active). In the case of N#Cc1ccc(CN2CC[C@@]3(CCCN(C(=O)c4cc(C(F)(F)F)cc(C(F)(F)F)c4)C3)C2)cc1, the “activity, negative = inhibition” value is reported as -26.1%. With COc1ncc2nc(CCc3ccccc3)c(=O)n(CCc3ccccc3)c2n1 the AC50 was 7.94 µM (active). In the case of COc1ccc(NCc2nnc(SCc3ccccc3)n2-c2ccc(OC)cc2)cc1, the AC50 is reported as 3.98 µM (active). In the case of COc1cccc([C@H]2Oc3ccc(OC)cc3/C(=N\OC[C@@H](O)[C@@H]3O[C@@H]4OC(C)(C)O[C@@H]4[C@H]3O)[C@@H]2O)c1, the “activity, negative = inhibition” value is reported as -33% [at 11.4 µM]. In the case of COc1ccccc1CCn1c(=O)c(-c2cccc(Cl)c2)nc2cncnc21, the AC50 is reported as 0.251 µM (active). C/C(CCN1CCc2nc(-c3ccccc3)c(-c3ccccc3)cc2C1)=N\O[C@@H](C)CN1CCCc2nc(C)c(C)cc21 was tested, and the activity, negative = inhibition was -28.4% [at 11.4 µM]. In the case of COc1ccccc1CN1CCCC2(CCN(S(C)(=O)=O)CC2)C1, the “activity, negative = inhibition” value is reported as 4.75%. For O=C(CSc1nc2ccccc2o1)N1c2ccccc2Sc2ccc(Cl)cc21, the AC50 was 2.51 µM (active). In the case of CC1CCN(C(=O)CSc2nc3cccnc3n2C)CC1, the AC50 is reported as 8.91 µM (active). In the case of O=C(c1cccc(F)c1)N1CCC2(CCN(Cc3ccccc3)CC2)CC1, the “activity, negative = inhibition” value is reported as -9.16%. With O=C(c1ccncc1)N1CCC2(CCCN(C(c3ccccc3)c3ccccc3)C2)CC1 the AC50 was 10 µM (active). In the case of COc1cc(O)oc1C=Nc1ccc(Cl)cc1, the AC50 is reported as 6.31 µM (active). CCOc1ccc(C(=O)NC(=S)N(Cc2ccccc2)Cc2ccccc2)cc1 was tested, and the AC50 was 8.91 µM (active). For CCOc1ccc(-c2nn(-c3ccccc3)cc2/C=C2\SC(N)=NC2=O)cc1C, the AC50 was 11.2 µM (active). For CCCN1C[C@H](CSC)C[C@H]2c3cccc4[nH]cc(c34)C[C@@H]21, the “activity, negative = inhibition” value was -6.92% [at 25.6 µM]. With CS(=O)(=O)N1CCC2(CCN(c3ccccc3)CC2)CC1 the “activity, negative = inhibition” value was 29.9%. With CCNc1ncc2nc(CCc3ccccc3)c(=O)n(Cc3ccc(F)cc3)c2n1 the “activity, negative = inhibition” value was -33.5%. For O=[N+]([O-])c1cccc2c[nH]nc12, the “activity, negative = inhibition” value was 7.18%. In the case of c1cc(-c2sc(-c3ccncc3)c(-c3ccncc3)c2-c2ccncc2)ccn1, the AC50 is reported as 1.58 µM (active). For O=c1c(CCc2ccccc2)nc2cncnc2n1-c1ccccc1, the AC50 was 10 µM (active). For CC(=O)N1CCC2(CC1)CN(C(=O)Nc1cccc(C#N)c1)C2, the “activity, negative = inhibition” value was 7.13%. COc1ccccc1CNC(=O)C/C(C)=N/NC(=O)Cc1ccccc1 was tested, and the “activity, negative = inhibition” value was -3.74%.
